In PubChem BioAssay:
The source made the active and inactive calls.

Key:
[1] = A549 cell viability effects, profiling panel, calcein-AM fluorescence, 48 h, basal (AID 1162); conditions: higher = more signal
[2] = adipocyte viability effects, profiling panel, cell-based, 3T3-L1 adipocytes, calcein-AM fluorescence, 48 h, basal (AID 1163); conditions: 3T3-L1 adipocytes viability, higher = more signal
[3] = HepG2 cell viability effects, profiling panel, calcein-AM fluorescence, 48 h, basal (AID 1164); conditions: higher = more signal
[4] = MM1S cell viability effects, profiling panel, calcein-AM fluorescence, 48 h, basal (AID 1165); conditions: higher = more signal;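 also: viability of MM1S multiple myeloma cells under basal unstimulated conditions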
[5] = basal RPMI8226 viability, no added stimulus, profiling panel, cell-based, calcein-AM fluorescence, 48 h, PK04 Diversity Set (AID 1166); conditions: RPMI8226 myeloma viability, higher = more signal;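 also: cells grown under basal conditions without added stimulus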
[6] = basal HepG2 mitochondrial membrane potential changes, profiling panel, cell-based, JC-1 fluorescence, 24 h, 100 nL compound (AID 1167); conditions: higher = more signal
[7] = basal 3T3-L1 adipocyte mitochondrial potential changes, profiling panel, cell-based, JC-1 fluorescence, 3T3-L1 adipocytes, 24 h, 100 nL compound (AID 1168); conditions: JC-1 mitochondrial fluorescence, higher = more signal, called active from +8 up or from −8 down
[8] = basal RPMI8226 mitochondrial membrane potential changes, profiling panel, cell-based, JC-1 fluorescence, 24 h, 100 nL compound (AID 1169); conditions: RPMI8226 myeloma, JC-1 mitochondrial potential fluorescence, higher = more signal
[9] = basal MM1S mitochondrial membrane potential changes, profiling panel, cell-based, JC-1 fluorescence, 24 h, 100 nL compound (AID 1170); conditions: higher = more signal
[10] = A549 lung cancer cell viability effects, profiling panel, resazurin fluorescence, 24 h, PK04 Diversity Set (AID 1171); conditions: higher = more signal, called active from +8 up or from −8 down
Also: test concentration not given here.

| SMILES | z-score [1] | z-score [2] | z-score [3] | z-score [4] | z-score [5] | z-score [6] | z-score [7] | z-score [8] | z-score [9] | z-score [10] |
| --- | --- | --- | --- | --- | --- | --- | --- | --- | --- | --- |
| COCCOC(=O)N1C(=O)[C@@]2(c3cc(C#CCNC(N)=O)ccc31)[C@H](C(=O)Nc1nc3ccccc3s1)[C@H]1C(=O)O[C@H](c3ccccc3)[C@H](c3ccccc3)N1[C@@H]2c1ccccc1OCCO | 1.01 | 0.706 | -0.0995 | 0.223 | 0.405 | -2.73 | 2.4 (inactive) | -0.981 | -1.64 | -1.29 (inactive) |
| CCCNC(=O)[C@@]1(Sc2ccc(C)cc2)CC(=O)N(Cc2ccccc2Cl)[C@@H]1c1ccc(CO)cc1I | 1.43 | -0.139 | 1.01 | -1.9 | -1.67 | 0.377 | 0.667 (inactive) | -0.547 | -1.87 | 0.204 (inactive) |
| C=C(CCCC)/C(=C/C[C@H](OC(=O)c1ccncc1)c1cccc(OCCO)c1)c1cnc2ccccc2c1 | 1.35 | -0.893 | 0.0815 | -3.37 | -2.3 | 0.99 | -1.16 (inactive) | -0.817 | -0.718 | 0.588 (inactive) |
| CCN(CC)c1ccc(N2CC=CC34O[C@@H]5C=CCCOC(=O)C5[C@H]3C(=O)N(C(C)CO)[C@@H]4C2=O)cc1 (stereo not given in full) | -0.0735 | -0.456 | 0.316 | 0.241 | 0.333 | 0.408 | 0.0389 (inactive) | -0.487 | 0.0276 | 0.586 (inactive) |
| CC(C)=CCCC(C)=CC(O)C1C=CC2C(=O)NC(=O)C2N1Nc1ccc(Cl)cc1Cl (stereo not given) | -0.483 | -0.0042 | -1.62 | -3.76 | -4.11 | -3.49 | -0.947 (inactive) | -0.238 | -0.506 | -0.577 (inactive) |
| O=C1c2ccccc2[C@@]2(Cc3ccccc3N(Cc3ccccc3)C2=O)[C@H](c2ccc(CO)cc2)N1Cc1ccccc1Cl | -0.334 | 0.331 | -0.826 | -0.411 | 0.139 | 1.1 | -0.407 (inactive) | -0.972 | -0.316 | -0.166 (inactive) |
| COc1ccc([Si](C)(C)[C@H]2[C@H](CC(=O)N3Cc4ccccc4C[C@H]3CO)O[C@@]3(C(=O)N(c4ccccc4)c4ccccc43)[C@@H]2C)cc1 | -0.782 | 0.898 | -0.755 | -2.67 | -4.49 | 0.959 | -0.652 (inactive) | -1.1 | -0.81 | 0.698 (inactive) |
| C=CCC(OC(C)=O)[C@@H]1[C@@H](N(Cc2ccc(-c3ccccc3)cc2)C(=O)c2cccc3ccccc23)c2cc(OCCCO)ccc2N1C(=O)Cc1ccc(OC)cc1 (stereo not given in full) | -0.0276 | 0.725 | -0.518 | -0.536 | -0.682 | 1.57 | -1.63 (inactive) | 0.78 | 0.401 | -0.399 (inactive) |
| CC(C)(C)OC(=O)CC[C@@]1(C(=O)NCCN2CCOCC2)N=C(c2ccc(OCCCO)cc2)O[C@@H]1c1ccccc1CN=[N+]=[N-] | -0.34 | -0.502 | 0.463 | -0.0725 | -0.749 | 0.777 | -0.916 (inactive) | -0.29 | -0.586 | 0.973 (inactive) |
| CC(C)=CCCC=C(C)C(O)C1C=CC2C(=O)N(c3ccccc3)C(=O)C2N1Nc1ccc(C#N)cc1 (stereo not given) | 1.46 | 0.464 | 1.47 | -1.65 | -1.92 | -0.428 | -0.926 (inactive) | -0.483 | -1.29 | -1.18 (inactive) |
| CCCC=C(CCC)[C@@H](NC(=O)OCC(C)C)c1ccc(C(=O)OC)cc1 | 0.732 | -0.196 | 0.0516 | 0.753 | 0.528 | -0.345 | -1.53 (inactive) | -0.0219 | -1.32 | 0.293 (inactive) |
| CCOc1cc(C(O)C2C=CC3C(=O)N(c4ccccc4)C(=O)C3N2Nc2ccccc2F)ccc1O (stereo not given) | 0.0113 | 0.521 | 0.294 | -0.495 | -0.18 | -1.58 | -0.945 (inactive) | -0.853 | 0.699 | -0.928 (inactive) |
| COc1ccc([Si](C)(C)[C@H]2[C@H](CCO)O[C@@]3(C(=O)N(Cc4cccc(N(C=O)c5ccccc5)c4)c4ccccc43)[C@@H]2C)cc1 | -0.533 | 0.441 | -3.83 | -1.18 | -4.23 | 1.01 | 0.549 (inactive) | -1.03 | -1.85 | -2.2 (inactive) |
| CCCC#C[Si](O[C@H](CC)c1cn(Cc2ccccc2)nn1)(C(C)C)C(C)C | -0.164 | -0.782 | 0.709 | -0.588 | -0.439 | 0.0193 | -0.497 (inactive) | 0.973 | -1.16 | -0.406 (inactive) |
| CC1CC/C=C\[C@H]2OC34C=CCN(C(C)(C)C)C(=O)[C@H]3N(CCCO)C(=O)[C@@H]4C2C(=O)O1 (stereo not given in full) | -0.459 | 0.0593 | -0.869 | 1.15 | -0.339 | -0.749 | -0.274 (inactive) | -0.0634 | 0.522 | -0.0125 (inactive) |
